{
  "source": "PubChem BioAssay (NCI)",
  "note": "Compounds without any hit were thinned out: in the full panel of roughly 83,000, 20% have a hit.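 Activity criterion: percent growth below 10, measured after cells in 96-well plates were exposed to a single compound concentration for 48 hours.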 Values without a mark were called inactive. Activity calls are given as the source filed them.",
  "data": [
    {"tested_on": "HL-60(TB) leukemia", "test": "NCI-60 one-dose screen, 48 h (100 = growth as untreated, 0 = no growth, -100 = all killed)", "settings": "10 µM unless noted", "values": [
      {"smiles": "COc1ccc(/C=C2\\CCCC3=C2NC(N)=NC3c2ccc(OC)c(OC)c2)cc1OC", "note": "(stereo not given)", "growth": "42.4%"},
      {"smiles": "CC1(C)N=C(N)N=C(N)N1c1cccc(CCc2ccccc2)c1", "growth": "32.4%"},
      {"smiles": "Oc1ccccc1/C=N/c1ccccn1", "growth": "102%"},
      {"smiles": "O=C(/C=C/C12c3ccccc3C(c3ccccc31)C1C(=O)N(c3ccc(Cl)cc3)C(=O)C12)c1ccccn1", "note": "(stereo not given)", "growth": "-19.4% (active)"},
      {"smiles": "ClC(Cl)(Cl)c1nc2nccnc2[nH]1", "growth": "103%"},
      {"smiles": "Cc1ncc(C(=O)Nc2ccc(CN3CCN(C)CC3)c(C(F)(F)F)c2)cc1C#Cc1cnc(N)c2ccc(C#N)cc12", "growth": "13.2%"},
      {"smiles": "N#Cc1c(Nc2ccccc2)nc2n(c1=O)-c1ccccc1Sc1ccccc1-2", "growth": "79.6%"},
      {"smiles": "CCCCCCCCCCCCCC[n+]1ccccc1", "growth": "-70.3% (active)"},
      {"smiles": "CS(=O)(=O)c1ccc(C(=O)N/N=C/c2ccccc2Cl)cc1", "growth": "52.3%"},
      {"smiles": "COC(=O)/C=C1\\SC(=Nc2ccc(C(F)(F)F)cc2)N(CCc2c[nH]c3ccccc23)C1=O", "growth": "-55.4% (active)"},
      {"smiles": "O=C(Nc1cccc(C(F)(F)F)c1)Oc1ccc(Cl)c2cccnc12", "growth": "-10.6% (active)"},
      {"smiles": "Cn1cnc(-c2cc3nccc(Oc4ccc(NC(=S)NC(=O)Cc5ccccc5)cc4F)c3s2)c1", "growth": "80%"},
      {"smiles": "CC1(C)Oc2cc3oc(=O)ccc3cc2C[C@@H]1OCCOS(=O)(=O)c1ccc(C#N)cc1", "growth": "100%"},
      {"smiles": "CC(=O)c1cc2ccccc2o1", "growth": "102%"},
      {"smiles": "O=C1CCCC=CC[C@H]2C=C(Cl)C(=O)C2=CC[C@H](CCCCC(F)(F)F)OC(=O)CCCC=CC[C@H]2C=C(Cl)C(=O)C2=CC[C@H](CCCCC(F)(F)F)OC(=O)CCCC=CC[C@H]2C=C(Cl)C(=O)C2=CC[C@H](CCCCC(F)(F)F)O1", "growth": "27.6% [6.25 µM]"},
      {"smiles": "COc1cc(C2CC(c3ccc(Cl)cc3)=NN2C=O)ccc1Oc1ccnc2cc(Cl)ccc12", "note": "(stereo not given)", "growth": "85.9%"},
      {"smiles": "C[C@]12CCc3nc(Nc4cccc(O)c4)sc3C1=CC[C@@H]1[C@@H]2CC[C@]2(C)/C(=N\\NC(N)=S)CC[C@@H]12", "growth": "10.9%"},
      {"smiles": "CCCCCCCCn1ccc2cc(NC(=O)CN=[N+]=[N-])ccc21", "growth": "102%"},
      {"smiles": "C/C(=C(/c1ccc(O)cc1)c1ccc(OCCN(C)C)cc1)c1ccccc1", "growth": "76%"},
      {"smiles": "COCCCOc1cc(C[C@@H](C[C@H](N)[C@@H](O)C[C@H](C(=O)NCC(C)(C)C(N)=O)C(C)C)C(C)C)ccc1OC", "growth": "111%"},
      {"smiles": "C=C1C(=O)O[C@H]2[C@H]1CC/C(COC(=O)NCc1c[nH]c3ccc(F)cc13)=C\\CC[C@@]1(C)O[C@@H]21", "growth": "-32.4% (active)"},
      {"smiles": "C/C(=N\\NC(=S)Nc1ccccc1)c1ccccn1", "growth": "3.23% (active)"},
      {"smiles": "CC(O)C(O)C(O)C(O)C(O)C(=O)NNc1ccccc1", "note": "(stereo not given)", "growth": "116%"},
      {"smiles": "COc1cc(/C=C/C(=O)c2cc(-c3ccc(C(F)(F)F)cc3)ccc2O)cc(OC)c1OC", "growth": "13.9%"},
      {"smiles": "COc1ccc(-n2c(=O)c3ccccc3n(Cc3ccc(C(=O)NO)cc3)c2=O)cc1", "growth": "-4.17% (active)"},
      {"smiles": "Cc1ccc(-c2nc3nc(-c4ccc(Cl)cc4)nc(N4CCCNCC4)c3o2)cc1", "growth": "-67.6% (active)"},
      {"smiles": "O=c1cc(C2NCCc3c2[nH]c2ccccc32)c2c(ccc3ccccc32)o1", "note": "(stereo not given)", "growth": "48.5%"},
      {"smiles": "O=C(CCN1C(=O)/C(=C/c2ccc(Cl)cc2)SC1=S)NCCCN1CCOCC1", "growth": "98.9%"},
      {"smiles": "CCN1C(=S)N(c2ccccc2)C2C1NN=c1s/c(=C3\\C(=O)N(C(C)C)c4ccccc43)c(=O)n12", "note": "(stereo not given)", "growth": "96.6%"},
      {"smiles": "C#CCNC(=O)[C@]1(C)CC[C@]2(C)CC[C@@H]3C(=CC[C@H]4[C@@]3(C)CC[C@H]3C(C)(C)C(=O)CC[C@]43C)[C@@H]2C1", "growth": "56.2%"},
      {"smiles": "NC(=O)c1c(NC(=O)c2ccc3ccccc3c2)sc2c1CCC(=O)C2", "growth": "50.9%"},
      {"smiles": "CCOC(=O)c1c(CN2CCN(C)CC2)nc2ccc(Cl)cc2c1-c1ccccc1", "growth": "26.5%"},
      {"smiles": "Cc1ccc2c(n1)C(=O)C(Cl)=C(Nc1ccccc1C(C)C)C2=O", "growth": "-15.3% (active)"},
      {"smiles": "O=C(CNC(=O)c1cccc2ccccc12)Nc1ccccc1Oc1cccc(O)c1", "growth": "-24.1% [5 µM] (active)"},
      {"smiles": "O=C(CCl)N1c2ccccc2Oc2ccc3ccccc3c21", "growth": "-0.539% (active)"},
      {"smiles": "COc1ccc2nc(NC(=O)Nc3c(F)cccc3F)sc2c1", "growth": "79.1%"},
      {"smiles": "CCCCCCOC(=O)CC1=C(C)/C(=C/c2[nH]c(-c3ccc[nH]3)cc2OC)N=C1C", "growth": "-42.7% (active)"},
      {"smiles": "Clc1ccc(-c2nc(NCCc3ccccc3)nc3c(NCCc4ccccc4)cnn23)cc1", "growth": "88.8%"},
      {"smiles": "CCc1cc2c(cc1N1CCC(N3CCOCC3)CC1)C(C)(C)c1[nH]c3cc(C#N)ccc3c1C2=O", "growth": "-6.15% (active)"},
      {"smiles": "COc1ccc(C(=O)/C=C/c2cccc([N+](=O)[O-])c2)c(OC)c1", "growth": "-10.4% (active)"}
    ]}
  ]
}
